From the supplement of paper PMC10849652
About 7,900 targets were measured; listed, in parts, are those with a hit and a random draw of the rest. About 0.6% of all pairs of compound and target were hits.

How the values were obtained:
Assay in all cases: log2 fold change, soluble protein after heating vs DMSO (PISA); higher = thermal stabilisation; K562 cells, 10 uM, 30 min; active = over 0.2 and 3.5 SD of the protein, either way, in both replicates (recomputed)
[1] = compound: CN1CCN(CCOc2cc(OC3CCOCC3)c3c(Nc4c(Cl)ccc5c4OCO5)ncnc3c2)CC1 [saracatinib]
How it was run: (§1)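 K562 cells at 2×10^6 cells/mL were given 10 μM compound for 30 min. Aliquots then went through 3 min of heating across 48°C-58°C, were pooled, and were extracted in PBS with 0.5% NP-40 at 4°C, and the supernatant after 21,000xg for 90 min was quantified by TMTpro 16plex LC-MS/MS with channel sums equalised. Thermal stability relative to control samples, from duplicates, is given as log2 fold change.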

[2] = compound: CN1CCN(c2nc(C3=C(c4c[nH]c5ccccc45)C(=O)NC3=O)c3ccccc3n2)CC1 [sotrastaurin]
How it was run: as §1

[3] = compound: CN1CC[C@H](c2c(O)cc(O)c3c(=O)cc(-c4ccccc4Cl)oc23)[C@H](O)C1 [alvocidib]
How it was run: as §1

[4] = compound: CN1CCc2c(c3ccccc3n2Cc2ccc(C(=O)NO)cc2)C1 [Tubastatin A]
How it was run: as §1

[5] = compound: CNC(=O)C1=CC=CC=C1NC2=NC(=NC=C2Cl)NC3=C(C=C(C=C3)N4CCOCC4)OC
How it was run: as §1

[6] = compound: CNC(=O)c1ccc(Nc2ncc(C(F)(F)F)c(NCc3nccnc3N(C)S(C)(=O)=O)n2)cc1 [defactinib]
How it was run: as §1

[7] = compound: CNCc1ccc(-c2[nH]c3cc(F)cc4c3c2CCNC4=O)cc1 [rucaparib]
How it was run: as §1

[8] = compound: CNc1nc(-c2ccc3c(N)n[nH]c3c2)cc(N2C[C@@H](C(=O)NC3CCCCC3)CC[C@H]2C)n1
How it was run: as §1

[9] = compound: COC(=O)N[C@@H](C)CNc1nccc(-c2cn(C(C)C)nc2-c2cc(Cl)cc(NS(C)(=O)=O)c2F)n1 [encorafenib]
How it was run: as §1

[10] = compound: COC(=O)[C@H](CCSC)NC(=O)C1=C(C=C(C=C1)NC[C@H](CS)N)C2=CC=CC=C2
How it was run: as §1

Measured: log2 fold change

KDM1A isoform 2 (UniProt O60341)
inactive: [1] -0.061 | [2] -0.139 | [3] -0.108 | [4] 0.127 | [5] -0.032 | [6] -0.065 | [7] 0.14 | [8] 0.021 | [9] 0.052 | [10] -0.032

ILF3 isoform 7 (UniProt Q12906)
inactive: [1] 0.001 | [2] 0.087 | [3] 0.362 | [4] -0.044 | [5] 0.03 | [7] 0.202 | [8] -0.003 | [9] 0.032 | [10] 0
active: [6] 0.554

MAP1LC3B2 (UniProt A6NCE7)
inactive: [1] 0.016 | [2] -0.115 | [3] -0.063 | [4] 0.037 | [5] 0.026 | [6] -0.015 | [7] 0.004 | [8] -0.015 | [9] 0.032 | [10] -0.048

KIF13A (UniProt Q9H1H9)
inactive: [1] 0.063 | [2] 0.041 | [3] -0.01 | [4] 0.028 | [5] 0.1 | [6] -0.026 | [7] 0.008 | [8] -0.093 | [9] -0.025 | [10] 0.034

KLHL18 (UniProt O94889)
inactive: [1] -0.033 | [2] -0.042 | [3] -0.084 | [4] 0.144 | [5] -0.077 | [6] -0.04 | [7] -0.042 | [8] 0.007 | [9] 0.019 | [10] -0.05

MDN1 (UniProt Q9NU22)
inactive: [1] -0.029 | [2] -0.035 | [3] -0.143 | [4] 0.033 | [5] -0.092 | [6] -0.166 | [7] -0.067 | [8] 0.018 | [9] 0.018 | [10] -0.049

LONP2 (UniProt Q86WA8)
inactive: [1] 0.006 | [2] 0.003 | [3] -0.029 | [4] 0.135 | [5] 0 | [6] -0.12 | [7] 0.067 | [8] -0.079 | [9] 0.13 | [10] 0.007

KIAA1324L (UniProt A8MWY0)
inactive: [1] 0.018 | [2] 0.014 | [3] -0.056 | [4] -0.017 | [5] -0.014 | [6] 0.033 | [7] -0.021 | [8] 0.023 | [9] 0.015 | [10] 0.006

IGFBP3 isoform 2 (UniProt P17936)
inactive: [1] -0.092 | [2] 0.245 | [3] 0.251 | [4] 0.001 | [6] 0.17 | [8] -0.08 | [10] 0.045

ITM2C (UniProt Q9NQX7)
Sequence of UniProt Q9NQX7 (Q9NQX7 whole entry, looked up): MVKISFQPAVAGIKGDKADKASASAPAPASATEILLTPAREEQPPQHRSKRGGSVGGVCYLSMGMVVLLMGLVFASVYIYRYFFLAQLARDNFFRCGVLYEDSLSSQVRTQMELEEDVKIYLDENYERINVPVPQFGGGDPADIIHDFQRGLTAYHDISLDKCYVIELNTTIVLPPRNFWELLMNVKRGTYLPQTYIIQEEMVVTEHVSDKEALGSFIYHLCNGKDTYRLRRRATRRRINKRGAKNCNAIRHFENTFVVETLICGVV
inactive: [1] -0.007 | [2] -0.072 | [3] 0.034 | [5] 0 | [6] 0.039 | [8] -0.003 | [10] -0.045

L2HGDH (UniProt Q9H9P8)
inactive: [1] -0.009 | [2] 0.091 | [3] -0.039 | [4] -0.002 | [5] -0.017 | [6] -0.011 | [7] -0.005 | [8] 0.012 | [9] -0.022 | [10] 0.049

LUZP1 (UniProt Q86V48)
inactive: [1] 0.075 | [2] -0.088 | [3] 0.229 | [4] 0.13 | [5] -0.022 | [6] -0.498 | [8] 0.002 | [10] -0.209

MAPKAPK5 (UniProt Q8IW41)
inactive: [1] 0.008 | [2] -0.028 | [3] 0.062 | [4] 0.036 | [5] -0.02 | [6] -0.032 | [7] 0.095 | [8] -0.039 | [9] -0.016 | [10] 0

MASTL (UniProt Q96GX5)
Sequence of UniProt Q96GX5 (Q96GX5 whole entry, looked up): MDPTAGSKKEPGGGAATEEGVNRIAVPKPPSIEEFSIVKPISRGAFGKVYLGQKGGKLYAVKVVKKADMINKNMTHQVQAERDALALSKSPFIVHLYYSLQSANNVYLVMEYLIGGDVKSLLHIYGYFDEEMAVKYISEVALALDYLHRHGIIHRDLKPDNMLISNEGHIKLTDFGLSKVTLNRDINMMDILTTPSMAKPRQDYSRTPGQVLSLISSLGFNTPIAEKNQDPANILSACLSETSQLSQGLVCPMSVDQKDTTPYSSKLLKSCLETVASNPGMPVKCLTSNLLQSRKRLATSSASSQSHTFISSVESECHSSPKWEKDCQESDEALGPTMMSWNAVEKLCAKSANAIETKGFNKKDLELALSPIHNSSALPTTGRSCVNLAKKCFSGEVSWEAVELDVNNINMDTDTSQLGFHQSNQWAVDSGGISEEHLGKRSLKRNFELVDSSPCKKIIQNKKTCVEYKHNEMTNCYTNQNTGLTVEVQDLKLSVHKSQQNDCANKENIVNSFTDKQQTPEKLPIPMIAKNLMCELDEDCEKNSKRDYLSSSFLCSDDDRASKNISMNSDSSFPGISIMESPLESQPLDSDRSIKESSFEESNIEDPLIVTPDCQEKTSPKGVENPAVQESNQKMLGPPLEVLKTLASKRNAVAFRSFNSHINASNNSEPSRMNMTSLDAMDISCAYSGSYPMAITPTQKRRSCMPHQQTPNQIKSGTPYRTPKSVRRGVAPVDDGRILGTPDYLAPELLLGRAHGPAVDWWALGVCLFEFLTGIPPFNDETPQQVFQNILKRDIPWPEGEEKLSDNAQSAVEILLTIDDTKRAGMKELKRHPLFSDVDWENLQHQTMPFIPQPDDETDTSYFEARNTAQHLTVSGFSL
inactive: [1] 0.107 | [2] -0.12 | [3] -0.061 | [5] 0.054 | [6] 0.037 | [7] -0.17 | [8] -0.055 | [9] 0.083 | [10] 0.079

JAK3 (UniProt P52333)
inactive: [1] -0.03 | [2] -0.042 | [3] 0.004 | [4] -0.016 | [5] 0.116 | [6] 0.003 | [8] -0.158 | [10] -0.056

MFAP3 (UniProt P55082)
Sequence of UniProt P55082 (P55082 whole entry, looked up): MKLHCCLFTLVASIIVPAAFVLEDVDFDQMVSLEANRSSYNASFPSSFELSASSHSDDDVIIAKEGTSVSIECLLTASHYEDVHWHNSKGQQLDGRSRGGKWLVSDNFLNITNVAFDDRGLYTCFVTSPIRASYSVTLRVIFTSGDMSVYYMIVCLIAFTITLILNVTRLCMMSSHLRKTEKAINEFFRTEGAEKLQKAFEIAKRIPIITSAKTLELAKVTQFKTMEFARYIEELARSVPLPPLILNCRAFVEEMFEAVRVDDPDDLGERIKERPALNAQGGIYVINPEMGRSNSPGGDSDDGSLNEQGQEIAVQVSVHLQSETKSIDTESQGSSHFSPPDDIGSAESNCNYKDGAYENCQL
inactive: [1] 0.088 | [2] 0.019 | [4] 0.068 | [6] 0.306 | [8] 0.002 | [10] -0.189

LRBA, A0A494BZW2
inactive: [1] -0.005 | [2] 0.065 | [3] 0.015 | [4] -0.42 | [5] -0.368 | [7] -0.055 | [8] -0.008 | [9] 0.041

MFSD11 (UniProt O43934)
inactive: [1] 0.092 | [2] 0.085 | [3] -0.029 | [4] 0.005 | [6] -0.033 | [7] -0.002 | [8] -0.127 | [9] -0.047 | [10] -0.015

LSR isoform 3 (UniProt Q86X29)
inactive: [1] -0.207 | [2] 0.176 | [3] 0.088 | [4] 0.084 | [8] 0.114

LMBR1 isoform 3 (UniProt Q8WVP7)
inactive: [1] 0.085 | [2] -0.004 | [3] -0.06 | [4] 0.079 | [5] -0.045 | [6] -0.104 | [8] -0.009 | [10] 0.132

MIER1 isoform 12 (UniProt Q8N108)
inactive: [1] 0.026 | [2] -0.024 | [3] -0.079 | [5] -0.058 | [6] -0.13 | [7] -0.01 | [8] -0.056 | [9] -0.004 | [10] 0.017
active: [4] 0.297

KCNK5 (UniProt O95279)
inactive: [1] -0.444 | [2] -0.047 | [3] -0.239 | [5] -0.05 | [7] 0.05 | [9] 0.017
active: [8] -1.08

LUC7L (UniProt Q9NQ29)
inactive: [1] -0.005 | [2] 0.056 | [3] 0.062 | [4] 0.006 | [5] -0.119 | [6] 0.022 | [7] 0.076 | [8] -0.049 | [9] 0.039 | [10] 0.022

MFSD8 (UniProt Q8NHS3)
inactive: [1] 0.078 | [3] -0.044 | [4] 0.023 | [5] -0.003 | [6] -0.008 | [7] 0.039 | [8] -0.053 | [9] 0.012 | [10] 0.003

IL10RB (UniProt Q08334)
inactive: [1] 0.107 | [2] -0.021 | [4] 0.022 | [5] -0.121 | [6] -0.042 | [7] 0.015 | [8] -0.005 | [9] -0.093 | [10] 0.026

IKZF1 (UniProt Q13422)
inactive: [1] 0.038 | [2] -0.133 | [3] -0.127 | [4] -0.018 | [5] -0.042 | [6] -0.1 | [7] -0.026 | [8] -0.029 | [9] -0.052 | [10] -0.008

KCT2 (UniProt Q8NC54)
Sequence of UniProt Q8NC54 (Q8NC54 whole entry, looked up): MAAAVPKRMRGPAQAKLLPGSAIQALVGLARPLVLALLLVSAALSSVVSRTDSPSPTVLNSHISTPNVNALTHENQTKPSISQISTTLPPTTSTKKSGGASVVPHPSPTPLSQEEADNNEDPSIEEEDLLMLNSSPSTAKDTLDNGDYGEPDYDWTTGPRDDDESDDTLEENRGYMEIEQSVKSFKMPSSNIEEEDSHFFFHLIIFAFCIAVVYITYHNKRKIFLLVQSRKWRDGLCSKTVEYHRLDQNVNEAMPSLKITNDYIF
inactive: [1] 0.027 | [2] 0.042 | [3] -0.095 | [4] -0.003 | [5] 0.096 | [6] -0.088 | [7] -0.008 | [8] 0.031 | [9] 0.063 | [10] -0.036

IP6K1 (UniProt Q92551)
inactive: [1] -0.174 | [2] -0.113 | [3] -0.074 | [4] -0.06 | [5] 0.331 | [7] -0.045 | [8] 0.119 | [9] 0.094

MAGED1 isoform 2 (UniProt Q9Y5V3)
Sequence of UniProt Q9Y5V3 (Q9Y5V3 whole entry, looked up): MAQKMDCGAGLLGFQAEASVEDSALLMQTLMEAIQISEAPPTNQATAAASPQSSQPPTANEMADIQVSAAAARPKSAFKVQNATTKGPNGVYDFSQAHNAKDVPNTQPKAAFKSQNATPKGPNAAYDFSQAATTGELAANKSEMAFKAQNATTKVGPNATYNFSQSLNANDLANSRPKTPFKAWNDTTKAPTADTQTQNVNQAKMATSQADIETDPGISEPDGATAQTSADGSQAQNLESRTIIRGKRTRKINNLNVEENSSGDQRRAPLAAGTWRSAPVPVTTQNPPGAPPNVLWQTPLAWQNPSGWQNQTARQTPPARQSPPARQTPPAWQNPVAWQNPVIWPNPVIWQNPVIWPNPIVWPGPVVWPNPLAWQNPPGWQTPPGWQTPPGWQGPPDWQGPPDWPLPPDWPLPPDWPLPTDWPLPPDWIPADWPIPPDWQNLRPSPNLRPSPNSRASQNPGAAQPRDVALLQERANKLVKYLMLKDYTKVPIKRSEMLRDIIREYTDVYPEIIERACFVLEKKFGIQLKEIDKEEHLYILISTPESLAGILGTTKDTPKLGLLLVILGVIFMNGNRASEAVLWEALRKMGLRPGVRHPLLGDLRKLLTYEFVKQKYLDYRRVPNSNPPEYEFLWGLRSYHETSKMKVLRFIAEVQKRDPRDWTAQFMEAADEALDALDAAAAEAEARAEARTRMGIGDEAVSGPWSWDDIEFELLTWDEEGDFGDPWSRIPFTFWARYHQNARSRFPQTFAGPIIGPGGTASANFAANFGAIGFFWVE
inactive: [1] -0.073 | [2] -0.196 | [3] 0.002 | [5] 0.015 | [6] 0.036 | [8] 0.117 | [10] 0.197

MAGEA8 (UniProt P43361)
Sequence of UniProt P43361 (P43361 whole entry, looked up): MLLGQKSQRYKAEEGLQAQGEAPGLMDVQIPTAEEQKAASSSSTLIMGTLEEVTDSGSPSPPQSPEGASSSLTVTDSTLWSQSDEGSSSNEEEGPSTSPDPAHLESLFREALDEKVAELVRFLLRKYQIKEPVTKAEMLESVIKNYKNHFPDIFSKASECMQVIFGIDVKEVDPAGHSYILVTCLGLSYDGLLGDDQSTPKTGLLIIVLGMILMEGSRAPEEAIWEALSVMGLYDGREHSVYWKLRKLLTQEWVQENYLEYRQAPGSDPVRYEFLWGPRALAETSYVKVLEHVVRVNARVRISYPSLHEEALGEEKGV
inactive: [1] -0.006 | [3] -0.022 | [4] 0.101 | [5] 0.123 | [6] -0.267 | [7] -0.012 | [8] -0.092 | [9] 0.038 | [10] -0.038

MAN2B2 (UniProt Q9Y2E5)
inactive: [1] -0.015 | [2] -0.018 | [4] 0.105 | [5] 0.035 | [6] -0.009 | [7] -0.158 | [8] 0.007 | [9] 0.044 | [10] -0.04

LIAS (UniProt O43766)
inactive: [1] 0.049 | [3] 0.065 | [4] -0.056 | [5] 0.029 | [6] 0.018 | [7] 0.017 | [8] -0.027 | [9] 0 | [10] 0.022
active: [2] 0.271

MED12 isoform 2 (UniProt Q93074)
Sequence of UniProt Q93074 (Q93074 whole entry, looked up): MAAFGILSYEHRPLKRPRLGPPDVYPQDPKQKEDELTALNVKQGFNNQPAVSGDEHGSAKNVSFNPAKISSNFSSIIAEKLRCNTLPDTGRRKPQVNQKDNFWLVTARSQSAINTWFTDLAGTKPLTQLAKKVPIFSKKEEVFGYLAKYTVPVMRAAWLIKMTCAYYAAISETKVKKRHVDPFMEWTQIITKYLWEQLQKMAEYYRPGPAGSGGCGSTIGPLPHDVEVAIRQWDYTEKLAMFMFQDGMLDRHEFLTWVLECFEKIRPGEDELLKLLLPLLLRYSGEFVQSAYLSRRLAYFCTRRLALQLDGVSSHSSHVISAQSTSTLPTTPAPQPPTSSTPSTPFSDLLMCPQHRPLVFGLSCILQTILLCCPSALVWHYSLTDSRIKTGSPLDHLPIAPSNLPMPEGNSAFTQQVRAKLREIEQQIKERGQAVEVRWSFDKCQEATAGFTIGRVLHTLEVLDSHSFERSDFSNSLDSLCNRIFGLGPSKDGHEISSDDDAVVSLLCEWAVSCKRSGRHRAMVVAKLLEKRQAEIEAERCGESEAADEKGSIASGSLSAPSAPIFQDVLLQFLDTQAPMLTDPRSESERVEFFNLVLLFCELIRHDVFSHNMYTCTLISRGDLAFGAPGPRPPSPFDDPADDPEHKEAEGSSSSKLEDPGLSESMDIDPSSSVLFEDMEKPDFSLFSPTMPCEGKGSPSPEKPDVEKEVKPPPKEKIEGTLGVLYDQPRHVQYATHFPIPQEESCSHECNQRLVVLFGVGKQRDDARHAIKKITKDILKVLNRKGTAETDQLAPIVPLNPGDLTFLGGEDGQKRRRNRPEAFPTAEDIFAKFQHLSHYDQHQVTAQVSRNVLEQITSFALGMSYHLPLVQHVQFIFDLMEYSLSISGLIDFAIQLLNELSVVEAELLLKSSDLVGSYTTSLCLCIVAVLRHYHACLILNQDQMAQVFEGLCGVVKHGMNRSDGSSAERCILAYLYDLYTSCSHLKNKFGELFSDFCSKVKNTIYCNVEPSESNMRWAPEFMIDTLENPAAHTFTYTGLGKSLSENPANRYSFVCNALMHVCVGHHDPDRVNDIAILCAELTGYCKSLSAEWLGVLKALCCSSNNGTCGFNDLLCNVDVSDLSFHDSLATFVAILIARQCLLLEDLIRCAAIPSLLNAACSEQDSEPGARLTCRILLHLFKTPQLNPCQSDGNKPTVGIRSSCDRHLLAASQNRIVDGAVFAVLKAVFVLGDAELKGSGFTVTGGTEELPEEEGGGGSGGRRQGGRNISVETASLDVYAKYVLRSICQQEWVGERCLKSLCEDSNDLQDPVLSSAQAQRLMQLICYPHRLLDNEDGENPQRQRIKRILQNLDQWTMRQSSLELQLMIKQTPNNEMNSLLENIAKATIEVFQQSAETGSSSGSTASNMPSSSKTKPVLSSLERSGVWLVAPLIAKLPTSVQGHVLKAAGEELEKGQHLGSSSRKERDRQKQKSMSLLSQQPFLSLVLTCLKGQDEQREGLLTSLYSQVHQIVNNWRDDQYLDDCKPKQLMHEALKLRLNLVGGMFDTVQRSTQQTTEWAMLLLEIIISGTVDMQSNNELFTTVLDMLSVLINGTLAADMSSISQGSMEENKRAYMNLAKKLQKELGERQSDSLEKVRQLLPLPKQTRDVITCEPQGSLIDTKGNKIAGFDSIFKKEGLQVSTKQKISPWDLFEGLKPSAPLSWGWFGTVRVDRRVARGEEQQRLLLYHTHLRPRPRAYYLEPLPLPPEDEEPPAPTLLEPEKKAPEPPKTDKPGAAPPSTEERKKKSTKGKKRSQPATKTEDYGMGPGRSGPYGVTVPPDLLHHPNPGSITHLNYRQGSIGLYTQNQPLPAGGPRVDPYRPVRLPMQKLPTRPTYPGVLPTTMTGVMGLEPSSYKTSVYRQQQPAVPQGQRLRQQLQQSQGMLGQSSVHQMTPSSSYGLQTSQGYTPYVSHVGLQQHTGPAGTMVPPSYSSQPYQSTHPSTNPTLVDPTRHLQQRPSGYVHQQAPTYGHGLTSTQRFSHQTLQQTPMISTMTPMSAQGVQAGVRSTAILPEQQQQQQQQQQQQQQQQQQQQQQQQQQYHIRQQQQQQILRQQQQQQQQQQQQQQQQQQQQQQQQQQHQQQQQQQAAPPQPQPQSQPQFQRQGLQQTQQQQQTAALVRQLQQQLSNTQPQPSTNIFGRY
inactive: [1] 0.072 | [2] -0.09 | [4] 0.32 | [5] 0.303 | [7] 0.137 | [8] 0.102 | [9] 0.145
